Results reported in PubChem BioAssay AID720597 (Broad Institute, 2013).
Potency and affinity values are given separately.

target: NAD-dependent protein deacylase sirtuin-5, mitochondrial (Homo sapiens) (UniProt Q9NXA8); assay: SIRT5 deacylase inhibitors, dose response, biochemical, fluorescence imaging, cherry-pick, set 6 (AID 720597); conditions: Purified SirT5, succinyl-peptide-AMC/trypsin fluorescence; series mostly up to 15 µM; activity change, negative = inhibition: at the top concentration;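 note: lower AMC signal can also come from blocking the trypsin step; 0% = median of neutral control wells and -100% = median of positive control wells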
Sequence (Q9NXA8 whole entry, looked up): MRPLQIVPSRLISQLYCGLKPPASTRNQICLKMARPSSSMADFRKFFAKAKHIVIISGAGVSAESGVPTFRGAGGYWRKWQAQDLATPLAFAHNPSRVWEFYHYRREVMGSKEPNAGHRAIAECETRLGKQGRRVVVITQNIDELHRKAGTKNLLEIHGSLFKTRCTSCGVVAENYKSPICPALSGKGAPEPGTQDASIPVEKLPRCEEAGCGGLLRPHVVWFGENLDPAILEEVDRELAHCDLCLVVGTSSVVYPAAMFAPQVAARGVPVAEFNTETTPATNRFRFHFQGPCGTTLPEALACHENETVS

Activity change, negative = inhibition, inactive:
O=S(=O)(c1ccc(F)cc1)N1CCCCN2[C@H](CO)[C@H](c3ccc(C#CC4CCCC4)cc3)[C@H]2C1 10%
CC(C)C#Cc1cnc2c(c1)C(=O)N([C@@H](C)CO)C[C@@H](C)[C@H](CN(C)C(=O)CN1CCOCC1)O2 -1.23%
C[C@@H]1CN([C@H](C)CO)C(=O)c2cc(-c3ccc(F)cc3)cnc2O[C@H]1CN(C)C(=O)Cc1ccccn1 -17.1%
C[C@@H]1CN([C@@H](C)CO)C(=O)c2cc(NS(=O)(=O)c3ccc(F)cc3)ccc2O[C@@H](C)CCCCO[C@@H]1CN(C)S(=O)(=O)c1ccc(Cl)cc1 -1.29%
COc1cccc(C(=O)Nc2ccc3c(c2)C(=O)N(C)C[C@H](OC)[C@@H](C)CN(CCc2ccccc2)[C@H](C)CO3)c1 6.36%
CN(C)C(=O)c1cccc(-c2ccc([C@@H]3[C@@H](CO)N4CCCCN(S(C)(=O)=O)C[C@H]34)cc2)c1 -17.2%
C[C@@H]1CN([C@H](C)CO)C(=O)c2cc(NC(=O)c3ccncc3)ccc2O[C@@H]1CN(C)C(=O)Nc1ccc2c(c1)OCO2 -14.6%
Cc1ccccc1-c1ccc2c(c1)O[C@@H](CN(C)C(=O)Nc1ccc(F)cc1)[C@@H](C)CN([C@@H](C)CO)S2(=O)=O 8.23%
COc1ccc(S(=O)(=O)Nc2ccc3c(c2)CC(=O)N([C@@H](C)CO)C[C@@H](C)[C@H](CN(C)Cc2ccc(C(F)(F)F)cc2)O3)cc1 8.76%
C[C@H](CO)N1C[C@H](C)[C@@H](CN(C)Cc2ccc(C(F)(F)F)cc2)OCCCC[C@H](C)Oc2ccc(NS(=O)(=O)c3cccs3)cc2C1=O -3.35%
C[C@H]1CN([C@@H](C)CO)C(=O)c2cccc(NC(=O)CCCCCC(=O)Nc3ccccc3N)c2O[C@@H]1CN(C)Cc1ccc(-c2ccccc2)cc1 -32.2% [at 12 µM]
C[C@H](O)C#Cc1ccc2c(c1)O[C@H](CN(C)Cc1ccc(-c3ccccc3)cc1)[C@@H](C)CN([C@@H](C)CO)S2(=O)=O -4.29% [at 7.5 µM]
COc1ccc(S(=O)(=O)Nc2ccc3c(c2)C(=O)N([C@@H](C)CO)C[C@H](C)[C@H](CN(C)S(=O)(=O)c2ccc(Cl)cc2)OCCCC[C@@H](C)O3)cc1 17.8%
C[C@@H]1CN([C@@H](C)CO)C(=O)c2cc(-c3cccc(F)c3)cnc2O[C@H]1CN(C)C(=O)Nc1cc(F)ccc1F -1.1%
CCC(=O)N1[C@H](CO)[C@H](c2ccc(-c3ccccc3)cc2)[C@H]1CN(CC)C(C)=O 2.76%
CC(C)CC#Cc1ccc2c(c1)O[C@H](CN(C)S(=O)(=O)c1cccc(F)c1)[C@@H](C)CN([C@@H](C)CO)S2(=O)=O 23%
C[C@H]1CN([C@@H](C)CO)C(=O)c2cc(NS(=O)(=O)c3ccc(Cl)cc3)ccc2O[C@H]1CN(C)Cc1ccc(Cl)c(Cl)c1 -3.12%
C[C@H]1CN([C@@H](C)CO)C(=O)c2cc(C#CCN(C)C)cnc2O[C@H]1CN(C)S(=O)(=O)c1ccccc1 -12.4%
N#C[C@H]1[C@@H](c2ccccc2-c2ccccc2)[C@@H](CO)N1c1ncc(-c2ccccc2)s1 11.6%
CCCNC(=O)N(C)C[C@H]1Oc2cc(C#CC(C)C)ccc2S(=O)(=O)N([C@H](C)CO)C[C@@H]1C 8.83%
C[C@@H]1CN([C@H](C)CO)C(=O)c2cccc(NC(=O)NC3CCCCC3)c2O[C@@H]1CN(C)Cc1ccc(Oc2ccccc2)cc1 -19%
Cc1ccc(S(=O)(=O)N(C)C[C@@H]2OCCCC[C@@H](C)Oc3ccc(NS(=O)(=O)c4ccc(F)cc4)cc3C(=O)N([C@@H](C)CO)C[C@@H]2C)cc1 -6.02%
C[C@@H]1CN([C@H](C)CO)C(=O)c2cc(NS(=O)(=O)c3cccs3)ccc2O[C@@H](C)CCCCO[C@@H]1CN(C)Cc1ccc(C(F)(F)F)cc1 -13%
C[C@@H]1CN([C@H](C)CO)S(=O)(=O)c2ccc(C#Cc3ccccn3)cc2O[C@@H]1CN(C)Cc1cccc(F)c1 -5.39%
C[C@H]1CN([C@@H](C)CO)C(=O)c2cc(NC(=O)CCC(F)(F)F)ccc2O[C@H]1CN(C)Cc1ccc(C(F)(F)F)cc1 -26.3%
C[C@@H]1CN([C@@H](C)CO)S(=O)(=O)c2ccc(/C=C/c3ccccc3)cc2O[C@H]1CN(C)C(=O)NC1CCCCC1 22.6%
C[C@@H]1CN([C@H](C)CO)C(=O)c2cc(NC(=O)Cc3ccccc3)ccc2O[C@@H]1CN(C)Cc1ccc(Oc2ccccc2)cc1 41.8%
